High-throughput results (PubChem BioAssay)
Pol kappa inh: inhibitors of human DNA polymerase kappa. Q9UBT6. purified Pol kappa, fluorescent DNA synthesis assay, 10 min. hit rate 0.53% among 400,000. Potency, µM (highest dose often 107 µM), for the others: top-dose activity, negative = inhibition, usual class: inhibitors; also: % is scaled to controls: 0 for no effect and ±100 for the full control effect
Target sequence (Q9UBT6 whole entry, looked up): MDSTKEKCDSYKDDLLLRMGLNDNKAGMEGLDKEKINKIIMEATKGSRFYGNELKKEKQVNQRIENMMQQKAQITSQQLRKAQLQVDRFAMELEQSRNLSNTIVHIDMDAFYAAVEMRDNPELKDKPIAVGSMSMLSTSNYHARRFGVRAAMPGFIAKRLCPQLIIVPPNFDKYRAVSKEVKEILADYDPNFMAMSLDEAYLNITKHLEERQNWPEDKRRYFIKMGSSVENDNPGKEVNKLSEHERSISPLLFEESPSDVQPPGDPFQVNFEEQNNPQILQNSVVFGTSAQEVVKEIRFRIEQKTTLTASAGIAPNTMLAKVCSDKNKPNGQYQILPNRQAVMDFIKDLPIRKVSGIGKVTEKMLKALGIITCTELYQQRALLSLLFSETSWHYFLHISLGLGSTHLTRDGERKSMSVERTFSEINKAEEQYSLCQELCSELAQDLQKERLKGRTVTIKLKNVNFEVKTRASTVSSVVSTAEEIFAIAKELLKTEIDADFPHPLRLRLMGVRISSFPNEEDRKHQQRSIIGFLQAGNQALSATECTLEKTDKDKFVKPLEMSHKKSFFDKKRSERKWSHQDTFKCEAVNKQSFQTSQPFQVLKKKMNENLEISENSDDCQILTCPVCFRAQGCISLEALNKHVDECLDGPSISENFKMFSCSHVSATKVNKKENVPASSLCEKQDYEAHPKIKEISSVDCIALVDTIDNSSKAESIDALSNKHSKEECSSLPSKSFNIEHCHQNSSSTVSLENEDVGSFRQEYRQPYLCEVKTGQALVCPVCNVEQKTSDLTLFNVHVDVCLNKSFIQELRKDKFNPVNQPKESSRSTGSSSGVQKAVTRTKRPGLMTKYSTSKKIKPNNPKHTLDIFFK
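Enzyme at 10 nM met test compounds for 15 min at room temperature. Substrate addition (50 nM final) began the reaction, which was monitored by fluorescence at 0 and 10 min.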
L3MBTL1 inh: blocks human L3MBTL1; Q9Y468; AlphaScreen L3MBTL1–H3K9me1 peptide binding; Potency, µM (series often up to 57.1 µM), for the others: at the top dose activity, negative = inhibition, hits mostly inhibitors; hit rate 0.66% among 230,000; AID 485360; also: % is scaled to controls: 0 for no effect and ±100 for the full control effect; nearly all actives have a fitted effect of over 60% in size
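Read-out is AlphaScreen signal from streptavidin donor and nickel chelate acceptor beads (10 ug/mL final each) bridging L3MBTL1 (50 nM) and biotinylated K9-monomethylated H3(1-15) peptide (75 nM), after 30 min compound exposure at room temperature.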
Pol beta inh: blocks human DNA polymerase beta activity | P06746 | Pol beta primer extension/strand displacement, fluorescence kinetic | Potency, µM (doses to about 114 µM), inactives show at the highest dose activity change, negative = inhibition, usual class: inhibitors | hit rate 1.3% among 340,000 | AID 485314; also: % is scaled to controls: 0 for no effect and ±100 for the full control effect
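Enzyme-only controls used 10 nM Pol beta; buffer lacking enzyme served as negative control. Compound preincubated 15 min, then 50 nM substrate added; 0 and 10 min reads at room temperature.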
Pol eta inh: inhibitors of human DNA polymerase eta | Q9Y253 | recombinant Pol eta, fluorescent DNA replication assay | Potency, µM (top dose mostly 114 µM), for the others: at the highest dose activity change, negative = inhibition, actives largely listed as inhibitors | hit rate 1.2% among 390,000 | AID 588591; also: % is scaled to controls: 0 for no effect and ±100 for the full control effect
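Pol eta at 10 nM preincubated with compounds 15 min at room temperature; reaction started with fluorescent substrate (50 nM final) and read kinetically at 0 and 10 min.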
Pol iota inh: inhibitors of human DNA polymerase iota | Q9UNA4 | Pol iota fluorescent replication assay, 10 min | Potency, µM (titrated, usually from 115 µM), inactives show at the top dose activity, negative = inhibition, hits mostly inhibitors | hit rate 1% among 390,000 | AID 588590
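Fluorescent replication assay read twice, at 0 min and 10 min after adding 50 nM (final) substrate. Enzyme (10 nM) and compounds were first incubated 15 min at room temperature; enzyme-free buffer wells were negative controls.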
An asterisk follows results filed as active; ? = inconclusive; nt = no result given; [ ] = dose if it differs, or a comment. This is a sample that favours compounds with a hit; in the whole collection about 2.4% have one here. Calls follow the shape of the dose curve; as a rule, active = well fitted curve in the direction sought with a large enough effect; inconclusive = small, poorly fitted or top-dose-only effect, or another doubt; inactive = no such curve, though single readings can be large; an effect the other way counts as inactive or inconclusive. Potency is read from the fitted curve at half-maximal effect.

SMILES	Pol kappa inh	L3MBTL1 inh	Pol beta inh	Pol eta inh	Pol iota inh
CCn1c(SCC(=O)NCc2ccco2)nnc1-c1cccs1	-12%	0%[11.4 µM]	32µM*	0%	-7%
Cc1nnc2ccc(-c3ccc(NS(=O)(=O)c4ccccc4F)cc3)nn12	-23%	-6%	nt	-4%	?
Nc1ncnc2c1ncn2[C@@H]1O[C@H](CNCc2ccc(-n3cccn3)cc2)[C@@H](O)[C@H]1O	20%	0%	nt	-12%	24%
CC(/C=C/C=C(\C)C(=O)O[C@@H]1O[C@H](CO[C@@H]2O[C@H](CO)[C@@H](O)[C@H](O)[C@H]2O)[C@@H](O)[C@H](O)[C@H]1O)=C\C=C\C=C(C)\C=C\C=C(/C)C(=O)O[C@@H]1O[C@H](CO[C@@H]2O[C@H](CO)[C@@H](O)[C@H](O)[C@H]2O)[C@@H](O)[C@H](O)[C@H]1O	21µM*	nt	nt	nt	nt
O=C(CCCN1C(=O)/C(=C\c2cccc(Br)c2)SC1=S)Nc1ccc(C(=O)O)cc1	nt	nt	nt	1%	nt
CCc1ccc2oc(-c3cccc(NC(=O)c4ccc(-c5cccc([N+](=O)[O-])c5)o4)c3)nc2c1	-19%	nt	1%	-17%	-2%
Cc1cc(-c2ccccc2)nc2c(Br)c(C(=O)O)nn12	79µM*	nt	nt	7.9µM*	11µM*
O=C(N/N=C/c1ccc([N+](=O)[O-])s1)c1ccncc1	-18%	-16%	-1%[57.1 µM]	2%	?
O=C(N/N=C/c1ccc([N+](=O)[O-])cc1)c1cc(-c2ccc3c(c2)OCO3)n[nH]1	-1%	nt	2%	-17%	48%
CC[n+]1c(/C=C/C=C/N(C(C)=O)c2ccccc2)sc2ccccc21	-8%	-7%	-8%	?	?
COc1ccc2c(Sc3ccc(C)cc3)c(C(=O)NCc3ccc(F)cc3)[nH]c2c1	2%	nt	28%	9%	13%
COc1ccc(NC(=O)NNC(=O)c2ccc(-c3ccccc3)cc2)cc1	-17%	nt	7.9µM*	-16%	?
CCc1ccc2oc(C(=O)Nc3c(C)n(C)n(-c4ccccc4)c3=O)cc(=O)c2c1	-21%	nt	10%	-6%	11%
Cn1c2c(c3cnc4cc(Cl)ccc4c31)CN(Cc1ccc(Cl)cc1)CC2	-36%	nt	nt	nt	101%
CCOC(=O)CCCCC(=O)c1[nH]c(=O)[nH]c1CSc1nc(C)cc(C)n1	-23%	-12%	13%	-13%	-5%
CCOc1ccc(Oc2ccccc2NS(=O)(=O)c2ccc(CCC(=O)O)cc2)cc1	-12%	-11%	nt	35µM*	16%
Cc1ccc(S(=O)(=O)n2ccc3c(OCCOCCSCC(NC(=O)OC(C)(C)C)C(=O)O)cccc32)cc1 (configuration not stated)	?	nt	71µM*	?	28µM*
COc1ccc(CCn2c(=S)[nH]c(=O)c3[nH]cnc32)cc1OC	-12%	nt	nt	nt	21%
C=CCn1c(SCc2cc(=O)n3ccsc3n2)nc2sc(C)c(C)c2c1=O	-42%	-14%	50µM*	?	32µM*
CC(C)[C@H](O)CC[C@@H](C)C1CC[C@H]2C3CC=C4C[C@@H](O)CC[C@]4(C)C3CC[C@]12C (some centres not stated)	3%[19.4 µM]	nt	nt	nt	nt
Cc1sc2nc3c(SC(C)C(=O)O)cc(C(=O)c4ccccc4O)cn3c(=O)c2c1C (configuration not stated)	-25%	-4%	?	?	?
Cc1ccccc1SCC(=O)Nc1cc(C(F)(F)F)ccc1N1CCOCC1	-6%	31%	nt	-17%	1%
COC(=O)c1ccc2c(c1)C(C)(C)C(/C=C/c1ccc(O)cc1)=[N+]2C	28µM*	-3%	?	17%	25µM*
Cc1ccc(-c2nc3ccccc3[nH]2)cc1NC(=O)COc1cccc(C)c1C	-36%	nt	27%	-1%	89µM*
COc1ccc(OC)c(C(c2c(C)[nH][nH]c2=O)c2c(C)[nH][nH]c2=O)c1	-11%	nt	37%	0%	28µM*
SMILES	Pol kappa inh	L3MBTL1 inh	Pol beta inh	Pol eta inh	Pol iota inh
COc1cccc(CNC(=O)Cn2ncn3nc(-c4cccs4)cc3c2=O)c1OC	5%	nt	1%	-9%	12%
O=C(CSc1nccn1Cc1ccccc1)NCc1ccco1	0%[60.1 µM]	nt	28µM*	-13%	?
Cc1cccc(NC(=O)NNC(=O)c2cc3ccccc3cc2O)c1C	?	nt	35µM*	-26%	50µM*
CCOc1ccc(NC2=C(OC)C(=O)c3ccccc3C2=O)cc1	-10%	25µM*	-22%	-29%	?
N#C/C(=C\c1c(Oc2ccc(F)cc2)nc2ccccn2c1=O)c1nc2ccccc2s1	?	nt	?	-20%	20µM*
Cc1ccc(CSc2oc(-c3ccco3)nc2S(=O)(=O)c2ccc(Br)cc2)cc1	?	nt	-27%	-9%	56µM*
Cc1ccc(NC(=O)CSc2nnc(-c3ccccc3)n2C)cc1	11%	nt	nt	nt	23%
CCN(Cc1ccccc1)S(=O)(=O)c1cc(Br)cc2c1N(C(=O)C1CC1)CC2	-8%	nt	-1%	-9%	17%
Cc1ccc(NC(=O)NNC(=O)c2cc3ccccc3cc2O)cc1C	-24%	nt	?	-16%	?
Cc1nn(C)c(C)c1S(=O)(=O)N(CC(=O)Nc1ccc(F)cc1F)c1ccc(C(C)C)cc1	-2%	nt	-8%	-15%	-15%
CCc1nn(CC(=O)NCCc2ccc(OC)cc2OC)c(=O)c2cc3c(OC)cccc3n12	-11%	nt	0%	-5%	6%
Cc1ccccc1NC(=O)Cn1c(O)c(N=NC(=O)c2ccccc2O)c2ccccc21	?	-8%	10µM*	?	?
O=C(O)c1cccc(S(=O)(=O)Nc2cccc(S(=O)(=O)N3CCCCCC3)c2)c1	-16%	nt	4%	2%	89µM*
CC1CC[C@@]2(OC1)OC1CC3C4CC[C@@H]5CC(O)CC[C@@]5(C)C4CC[C@]3(C)C1C2C (some centres not stated)	-4%[60.1 µM]	nt	nt	nt	nt
CC(C)CC(=O)Nc1nc2nc(-c3ccccc3)cc(=O)n2[nH]1	-23%	nt	-2%	-12%	20%
COC/C=C/C1=CC2=CC(=O)C(C)(OC(=O)c3cnc4ccccc4n3)C(=O)C2=CN1c1ccccc1 (configuration not stated)	79µM*	nt	?	25µM*	?
CCOC(=O)c1ccc(NC(=O)COc2cc3oc(=O)c(CC(C)O)c(C)c3cc2Cl)cc1 (configuration not stated)	-15%	nt	?	1%	?
CC(/C=N/NC(=O)c1ccncc1)=C\c1ccccc1	-23%	9%	5%	0%	-4%
CCc1nc2scc(-c3cccs3)c2c(=O)o1	-13%	-25%	32µM*	?	?
O=C1c2ccccc2-c2onc3c(Oc4ccccc4)cc(O)c1c23	nt	nt	35µM*	nt	nt
Cc1cc(C)c(C)c(S(=O)(=O)N[C@@H](C)C(=O)OCc2cc(=O)n3cc(Br)ccc3n2)c1C	?	13µM*	8.9µM*	?	50µM*
